Screening data: PubChem, National Center for Advancing Translational Sciences (NCATS)
AMA1-RON2 inh: disrupts binding of P. falciparum AMA1 to RON2; AID 720542; Potency, µM (doses to about 58.2 µM), actives largely listed as inhibitors; 360,000 compounds, 0.2% hits; AlphaScreen AMA1-biotinylated RON2 peptide binding; also: nearly all actives have a fitted effect of over 45% in size
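AMA1 (3D7) with his tag at 25 nM final met compounds first, then biotinylated RON2 peptide at 25 nM; detection used donor plus acceptor beads, 10 µg/mL apiece, read by AlphaScreen after 30 min at room temperature.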
Pf growth 96h: P. falciparum growth inhibition at 96 hours; P. falciparum luciferase reporter growth, 96 h; AID 504834; 320,000 compounds, 6.9% hits; Potency, µM (highest dose often 28.7 µM), most hits filed as inhibitors
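Cell-based qHTS: luciferase-tagged P. falciparum in erythrocytes (2% hematocrit, 0.05% parasitemia final) incubated with compounds for 96 hours, 37 C, 5% CO2; luciferase detection reagent then added and luminescence measured.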
Pf growth 48h: P. falciparum growth inhibition at 48 hours (one generation); P. falciparum luciferase growth in erythrocytes, 48 h; Potency, µM (titrated, usually from 28.7 µM), hits mostly inhibitors; 310,000 compounds, 5.9% hits
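Luciferase-expressing P. falciparum in infected erythrocytes (2% hematocrit, 0.1% parasitemia final) in RPMI 1640/0.5% Albumax were exposed to compound for 48 hours at 37 C, 5% CO2; growth read as luminescence.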
HCV inhibitor: HCV inhibition; Potency, µM (highest dose often 41.8 µM), actives largely listed as inhibitors; AID 651820; Huh7.5.1 HCVcc-Cre infection, luciferase reporter, 44 h; 340,000 compounds, 3.4% hits
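Whole-lifecycle infectious HCVcc-Cre system; cells 1,000/well, compound then virus (~0.5 moi) added 4 h after plating, 44 h culture. Luciferase read 15 sec following 15 min substrate incubation, room temp.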
Each line names hits and unclear results; the compound was inactive in the other large screens. A selection: hits, their analogues and other compounds. The true share with any hit is near 11%. Calls follow the shape of the dose curve; as a rule, active = well fitted curve in the direction sought with a large enough effect; inconclusive = small, poorly fitted or top-dose-only effect, or another doubt; inactive = no such curve, though single readings can be large; an effect the other way counts as inactive or inconclusive.

CCC(C)(C)C1CCC2(CC1)NC(=O)N(CC(=O)NCCc1ccc(OC)c(OC)c1)C2=O (stereo unspecified)	Pf growth 96h inconclusive, Pf growth 48h 12µM, HCV inhibitor inconclusive
CC(=O)Nc1cccc(/C(C)=N/NC(=O)c2cccc(S(=O)(=O)N3CCCC3)c2)c1	none (no result: Pf growth 96h, Pf growth 48h, HCV inhibitor)
CC(C(=O)C12CC3CC(CC(C3)C1)C2)N1CCOCC1 (stereo unspecified)	Pf growth 96h 1.85µM
CCOC(=O)C1CCN(C(=O)CSc2nc3ncccc3[nH]2)CC1	Pf growth 96h inconclusive
Cc1ccc(NC(=O)CSc2ccc3nnc(-c4ccccn4)n3n2)cc1	Pf growth 96h 13µM, Pf growth 48h inconclusive
CO/N=C(/CNC(=O)c1ccc(F)cc1)c1ccc(Cl)cc1	HCV inhibitor inconclusive
CC(=O)NCCC(=O)NCC1(N(C)Cc2ccccc2)Cc2ccccc2C1	none
COc1ccc(N2CCc3c(C)nc4c(OC)cc(OC)cc4c32)c(OC)c1	Pf growth 96h 15µM, Pf growth 48h inconclusive, HCV inhibitor 11µM
O=C(Cc1ccccc1)N1CCc2ccccc21	none (no result: Pf growth 48h)
CCc1nnc(NC(=O)CCC(=O)N2CCC(Cc3ccccc3)CC2)s1	Pf growth 96h 10µM
COc1ccc(C)cc1Nc1n[n+](-c2ccccc2)c(-c2c(Cl)cccc2Cl)s1	AMA1-RON2 inh inconclusive, Pf growth 96h 7.38µM, Pf growth 48h 10.4µM
COC(=O)c1ccccc1NC(=O)Cn1c(=O)n(CCC(=O)NC2CCN(Cc3ccccc3)CC2)c(=O)c2ccccc21	Pf growth 96h 9.3µM
COc1ccc(OC)c2c1C(=O)c1ccccc1C2=O	none
CSCCC(=O)N(C)CC1CCN(CCc2cccc(C(F)(F)F)c2)CC1	Pf growth 96h 4.1µM
Cc1ccccc1OCCSCc1nc2ccccc2[nH]1	Pf growth 96h 13.1µM, Pf growth 48h inconclusive, HCV inhibitor inconclusive
Cc1ccc(S(=O)(=O)N2CCN(C)CC2)c(C)c1	Pf growth 96h 2.62µM
Cc1ccc(NC(=O)CN(C)C(=O)CSc2nnc(C)s2)cc1	none (no result: Pf growth 96h, Pf growth 48h)
CCN1/C(=C/C=C/C=C/C=C/c2sc3ccccc3[n+]2CC)Sc2ccccc21	AMA1-RON2 inh inconclusive, Pf growth 48h inconclusive, HCV inhibitor inconclusive
COc1ccccc1N(Cc1cc(=O)[nH]c2ccccc12)C(C)=O	none
CN1CCN(c2nc(-c3ccncc3)nc3ccccc23)CC1	Pf growth 48h 9.3µM, HCV inhibitor inconclusive (no result: Pf growth 96h)
CCn1c(SCC(=O)Nc2sccc2C(N)=O)nnc1C1CC1	none
N#CC(C#N)=C(Nc1ccc(F)cc1)SCc1cccc(Br)c1	Pf growth 96h inconclusive, Pf growth 48h inconclusive, HCV inhibitor 5.01µM
O=C(N/N=C/c1cc(Cl)ccc1O)C(=O)Nc1ccccc1OC(F)(F)C(F)F	Pf growth 48h inconclusive, HCV inhibitor inconclusive
CC(C)(C#CCN1CCCCC1)OCCOC(c1ccccc1)c1ccccc1	AMA1-RON2 inh inconclusive, HCV inhibitor inconclusive
Cc1ccc(S(=O)(=O)n2c(C)nc3cc(C)ccc32)cc1	none
CN(C)S(=O)(=O)c1ccc(N2CCCC2)c(C(=O)N2CCC(C(N)=O)CC2)c1	Pf growth 96h inconclusive, HCV inhibitor inconclusive
O=C1C2C(c3cccc(/C=C/c4ccccc4)c3)CC=CC2C(c2ccc(C(F)(F)F)cc2)N1Cc1ccccc1 (stereo unspecified)	Pf growth 96h 9.3µM, Pf growth 48h 12µM
Cc1ccc(C(=O)Nc2sc3c(c2C(=O)NCc2ccco2)CCCC3)cc1	Pf growth 96h inconclusive, HCV inhibitor inconclusive (no result: Pf growth 48h)
Cc1cc2c(c(=O)n1Cc1ccc3c(c1)OCO3)C(c1cccnc1)C(C#N)=C(N)O2 (stereo unspecified)	Pf growth 48h 12µM
COc1ccc(C(=O)N2CCCC(Nc3ccc(C)c(C)c3)C2)cc1F (stereo unspecified)	Pf growth 96h inconclusive
Cc1ccc(C2C(C=Nc3c(C)n(C)n(-c4ccccc4)c3=O)=C(c3ccccc3)Oc3ccccc32)cc1 (stereo unspecified)	Pf growth 96h 4.1µM, Pf growth 48h 8.3µM
COc1ccc(-n2nc(C(=O)N3CCC(N4CCCCC4)CC3)c3c4ccccc4n(C)c3c2=O)cc1	Pf growth 96h inconclusive, Pf growth 48h inconclusive
Cc1nnc(-c2cccc(Br)c2)c2cn(-c3ccccc3)nc12	HCV inhibitor inconclusive
COc1ccc(-c2noc(-c3ccccc3C(=O)NCc3ccco3)n2)cc1OC	HCV inhibitor 5.6µM
O=C(Nc1ccnn1C1CCN(Cc2ccc(CO)o2)CC1)c1cccc(F)c1	none (no result: Pf growth 96h, Pf growth 48h, HCV inhibitor)
COc1ccc(NC(=O)CSc2nnc(NC(=O)C3CCC3)s2)cc1	none
O=C(COC(=O)c1ccc([N+](=O)[O-])o1)NCc1ccccc1	none (no result: Pf growth 96h, Pf growth 48h)
OCCN1CCN(CC/C=C2/c3ccccc3Sc3ccc(Cl)cc32)CC1	AMA1-RON2 inh inconclusive, Pf growth 96h 9.28µM, Pf growth 48h 10.4µM, HCV inhibitor 11.2µM
O=C(c1ccc(F)cc1)N1CCC(C(=O)N2CCN(S(=O)(=O)c3cccc(Cl)c3)CC2)CC1	Pf growth 96h inconclusive, Pf growth 48h inconclusive, HCV inhibitor inconclusive
CCCCOC(=O)c1ccc(NC(=O)C(=O)NCc2ccccn2)cc1	none
CCOC(=O)c1cnc(SC)nc1Oc1cccc(NS(=O)(=O)c2ccccc2)c1	Pf growth 96h inconclusive, HCV inhibitor 10µM
O=C(OCCCOC(=O)c1ccc([N+](=O)[O-])o1)c1ccc([N+](=O)[O-])o1	Pf growth 48h 13µM
CCc1ccc(CCC(=O)Nc2sc3c(c2C#N)CCCC3)o1	HCV inhibitor 4.47µM (no result: Pf growth 96h)
Cc1ccc(NC(=O)Cc2nnc(SCC(=O)NC3CCCC3)n2C)c(C)c1	none
c1ccc(CN2CCN(c3nc4ccccc4c4ccccc34)CC2)cc1	HCV inhibitor inconclusive (no result: Pf growth 96h, Pf growth 48h)
CCN(CC(=O)NCc1cccs1)C(=O)/C=C/c1cc(OC)ccc1OC	none
O=C(CN1C(=O)CSc2ncccc21)Nc1cccc(Cl)c1	Pf growth 48h 16.5µM
CCc1ccccc1NC(=O)c1ccccc1Sc1ccc([N+](=O)[O-])cc1Cl	Pf growth 48h 12µM, HCV inhibitor inconclusive
CCNC(=S)N1CCN(c2nc(-c3cccc(OC)c3)cs2)CC1	Pf growth 96h 10.4µM, Pf growth 48h inconclusive, HCV inhibitor inconclusive
O=C(Nc1nc2ccccc2n1CCN1CCOCC1)c1ccccc1	none
O=C(O)/C=C\C(=O)Nc1ccccc1C#Cc1ccccc1	HCV inhibitor 11µM
N#Cc1ccc(COC(=O)c2ccc(N3CCCC3)c([N+](=O)[O-])c2)cc1	AMA1-RON2 inh inconclusive, Pf growth 96h inconclusive, HCV inhibitor inconclusive
Cc1ccccc1NC(=O)/C=C/c1ccc([N+](=O)[O-])s1	Pf growth 96h 12µM, Pf growth 48h 7.4µM, HCV inhibitor 10µM
Cc1cc2cc(CNC(=S)NC3CCCCC3)ccc2[nH]1	HCV inhibitor 10µM
CC(=O)c1ccc(N2CCN(S(=O)(=O)c3ccc4ccccc4c3)CC2)cc1	none
COc1cc(CNCCc2ccccc2)cc(Br)c1OCC(=O)Nc1ccccc1C	Pf growth 96h inconclusive, HCV inhibitor inconclusive
